Compound: C#CCNC(=O)CCSSCCC(=O)NCCc1ccc(C=O)c(C=O)c1
Assay: lysine labeling ratio R10:1 (500 µM / 50 µM probe), SILAC-ABPP in living cells; higher = lower intrinsic lysine reactivity toward the probe, active = 2 or less
Details: HeLa; probe concentrations 500 vs 50 µM
Method in brief: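 Forward and reverse SILAC label swaps were used with living light and heavy HeLa cells in PBS at room temperature, which were given an alkyne-tagged, disulfide-linked lysine probe at 50 µM or 500 µM. R is the per-lysine filtered median high-probe/low-probe MS1 peptide ratio, with the median then taken across both swap directions. Values are limited to 20.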

Sequence of UniProt Q13813 (Q13813 whole entry): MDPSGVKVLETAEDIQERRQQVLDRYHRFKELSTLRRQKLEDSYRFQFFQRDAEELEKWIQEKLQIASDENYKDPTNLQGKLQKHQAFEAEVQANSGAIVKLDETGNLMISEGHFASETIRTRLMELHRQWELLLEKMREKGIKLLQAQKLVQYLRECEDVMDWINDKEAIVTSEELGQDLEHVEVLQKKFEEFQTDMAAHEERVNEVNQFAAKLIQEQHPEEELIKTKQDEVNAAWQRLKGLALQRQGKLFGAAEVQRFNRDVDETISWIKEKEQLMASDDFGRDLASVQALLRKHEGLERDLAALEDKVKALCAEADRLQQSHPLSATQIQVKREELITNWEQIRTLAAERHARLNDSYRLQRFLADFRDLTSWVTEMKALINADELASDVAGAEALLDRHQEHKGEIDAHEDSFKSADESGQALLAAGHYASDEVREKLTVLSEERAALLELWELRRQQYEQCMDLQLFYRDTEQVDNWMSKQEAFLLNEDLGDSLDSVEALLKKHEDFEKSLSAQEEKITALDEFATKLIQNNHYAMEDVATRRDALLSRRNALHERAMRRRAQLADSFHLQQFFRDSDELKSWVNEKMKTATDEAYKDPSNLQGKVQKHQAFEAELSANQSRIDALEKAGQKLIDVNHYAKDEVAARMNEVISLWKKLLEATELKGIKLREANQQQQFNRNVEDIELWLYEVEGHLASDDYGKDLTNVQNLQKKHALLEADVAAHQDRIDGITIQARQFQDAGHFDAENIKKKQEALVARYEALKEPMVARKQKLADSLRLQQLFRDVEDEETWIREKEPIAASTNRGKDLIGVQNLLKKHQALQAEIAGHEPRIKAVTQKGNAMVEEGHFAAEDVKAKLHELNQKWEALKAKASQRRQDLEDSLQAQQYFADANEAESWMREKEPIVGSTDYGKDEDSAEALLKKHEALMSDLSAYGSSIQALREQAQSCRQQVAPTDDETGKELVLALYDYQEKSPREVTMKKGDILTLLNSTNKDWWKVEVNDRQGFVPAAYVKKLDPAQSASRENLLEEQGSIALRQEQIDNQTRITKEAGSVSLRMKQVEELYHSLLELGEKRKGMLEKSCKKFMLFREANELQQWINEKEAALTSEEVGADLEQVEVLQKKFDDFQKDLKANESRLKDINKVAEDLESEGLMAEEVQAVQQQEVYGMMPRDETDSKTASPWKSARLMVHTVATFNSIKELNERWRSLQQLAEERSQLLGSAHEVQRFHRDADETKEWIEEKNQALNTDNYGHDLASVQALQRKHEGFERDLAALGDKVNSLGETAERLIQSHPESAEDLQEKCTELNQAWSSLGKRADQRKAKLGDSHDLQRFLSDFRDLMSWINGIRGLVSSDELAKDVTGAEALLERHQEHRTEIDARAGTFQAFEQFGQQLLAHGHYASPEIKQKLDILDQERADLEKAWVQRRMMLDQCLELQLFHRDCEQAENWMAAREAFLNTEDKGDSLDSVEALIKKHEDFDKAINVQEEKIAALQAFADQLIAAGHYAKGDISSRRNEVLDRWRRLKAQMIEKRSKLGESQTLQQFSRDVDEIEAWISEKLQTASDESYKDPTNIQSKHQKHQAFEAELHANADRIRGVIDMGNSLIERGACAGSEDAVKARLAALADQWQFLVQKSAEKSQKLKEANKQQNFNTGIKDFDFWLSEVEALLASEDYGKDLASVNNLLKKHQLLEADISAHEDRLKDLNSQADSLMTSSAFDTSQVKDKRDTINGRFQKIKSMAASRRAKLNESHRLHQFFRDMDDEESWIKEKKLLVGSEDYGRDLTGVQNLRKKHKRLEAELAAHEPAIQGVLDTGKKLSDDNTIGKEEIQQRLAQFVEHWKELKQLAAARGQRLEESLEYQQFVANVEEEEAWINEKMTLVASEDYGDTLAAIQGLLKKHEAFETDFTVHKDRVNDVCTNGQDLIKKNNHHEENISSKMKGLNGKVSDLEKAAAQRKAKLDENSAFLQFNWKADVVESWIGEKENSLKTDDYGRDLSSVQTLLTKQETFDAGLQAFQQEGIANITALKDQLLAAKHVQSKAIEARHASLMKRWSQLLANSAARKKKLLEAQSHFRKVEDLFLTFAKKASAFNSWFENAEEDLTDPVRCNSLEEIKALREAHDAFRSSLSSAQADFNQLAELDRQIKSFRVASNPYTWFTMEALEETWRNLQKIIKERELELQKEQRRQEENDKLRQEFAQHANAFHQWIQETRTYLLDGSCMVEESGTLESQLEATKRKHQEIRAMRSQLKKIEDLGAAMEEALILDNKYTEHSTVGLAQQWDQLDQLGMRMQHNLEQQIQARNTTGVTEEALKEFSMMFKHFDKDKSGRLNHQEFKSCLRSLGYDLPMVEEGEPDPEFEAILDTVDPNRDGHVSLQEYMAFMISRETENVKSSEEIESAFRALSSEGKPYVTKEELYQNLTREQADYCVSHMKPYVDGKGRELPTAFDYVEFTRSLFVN
Sequence of UniProt Q05682 (Q05682 whole entry): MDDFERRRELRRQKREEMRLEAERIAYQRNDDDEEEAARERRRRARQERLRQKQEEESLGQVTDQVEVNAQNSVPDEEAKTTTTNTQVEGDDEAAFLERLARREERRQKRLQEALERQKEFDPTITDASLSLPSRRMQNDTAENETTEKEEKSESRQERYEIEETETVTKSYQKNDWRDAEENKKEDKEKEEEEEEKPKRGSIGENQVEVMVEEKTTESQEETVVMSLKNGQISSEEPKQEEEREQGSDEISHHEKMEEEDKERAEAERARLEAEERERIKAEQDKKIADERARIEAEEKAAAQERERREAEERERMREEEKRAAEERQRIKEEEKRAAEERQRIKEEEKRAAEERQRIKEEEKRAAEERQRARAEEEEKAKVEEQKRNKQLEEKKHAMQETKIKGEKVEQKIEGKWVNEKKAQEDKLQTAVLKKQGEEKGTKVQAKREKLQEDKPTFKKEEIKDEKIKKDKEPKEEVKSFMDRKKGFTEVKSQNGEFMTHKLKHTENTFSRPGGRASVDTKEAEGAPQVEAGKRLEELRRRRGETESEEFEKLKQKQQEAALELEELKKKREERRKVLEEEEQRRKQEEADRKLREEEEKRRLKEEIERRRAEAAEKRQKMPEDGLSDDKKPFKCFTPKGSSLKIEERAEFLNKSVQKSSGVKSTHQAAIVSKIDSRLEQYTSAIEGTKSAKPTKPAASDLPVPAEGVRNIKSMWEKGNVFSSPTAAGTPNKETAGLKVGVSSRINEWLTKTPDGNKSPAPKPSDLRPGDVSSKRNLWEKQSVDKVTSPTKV
Sequence of UniProt P61604 (P61604 whole entry): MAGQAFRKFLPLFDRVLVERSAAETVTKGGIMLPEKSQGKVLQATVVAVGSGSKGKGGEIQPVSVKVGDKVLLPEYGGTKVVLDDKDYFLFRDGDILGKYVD
Sequence of UniProt P30041 (P30041 whole entry): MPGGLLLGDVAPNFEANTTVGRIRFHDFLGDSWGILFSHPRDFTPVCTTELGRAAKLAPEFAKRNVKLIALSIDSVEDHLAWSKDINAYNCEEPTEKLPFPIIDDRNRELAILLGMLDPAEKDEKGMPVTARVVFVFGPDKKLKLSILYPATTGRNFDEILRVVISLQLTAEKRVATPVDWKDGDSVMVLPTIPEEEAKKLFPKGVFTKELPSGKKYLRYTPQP
Sequence of UniProt P42892 (P42892 whole entry): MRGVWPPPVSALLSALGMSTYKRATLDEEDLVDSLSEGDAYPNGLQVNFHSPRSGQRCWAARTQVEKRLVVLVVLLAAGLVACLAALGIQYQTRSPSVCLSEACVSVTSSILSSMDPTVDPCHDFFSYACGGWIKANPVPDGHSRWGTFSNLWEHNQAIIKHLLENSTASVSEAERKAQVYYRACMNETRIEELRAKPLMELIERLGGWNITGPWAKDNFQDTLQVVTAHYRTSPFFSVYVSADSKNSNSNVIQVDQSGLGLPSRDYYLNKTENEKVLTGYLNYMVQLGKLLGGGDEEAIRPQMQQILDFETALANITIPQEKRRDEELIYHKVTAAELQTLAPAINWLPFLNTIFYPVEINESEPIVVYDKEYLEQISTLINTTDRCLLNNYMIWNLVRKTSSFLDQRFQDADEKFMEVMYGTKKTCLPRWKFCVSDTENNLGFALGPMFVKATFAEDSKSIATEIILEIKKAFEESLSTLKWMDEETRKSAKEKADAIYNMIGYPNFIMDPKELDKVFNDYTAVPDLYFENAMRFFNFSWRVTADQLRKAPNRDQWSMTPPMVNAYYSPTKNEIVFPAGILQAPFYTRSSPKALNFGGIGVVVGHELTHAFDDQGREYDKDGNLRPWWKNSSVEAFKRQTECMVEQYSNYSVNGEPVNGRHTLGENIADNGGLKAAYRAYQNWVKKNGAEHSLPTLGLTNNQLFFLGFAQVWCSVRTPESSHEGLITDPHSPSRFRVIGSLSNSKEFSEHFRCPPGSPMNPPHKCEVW
Sequence of UniProt O14763 (O14763 whole entry): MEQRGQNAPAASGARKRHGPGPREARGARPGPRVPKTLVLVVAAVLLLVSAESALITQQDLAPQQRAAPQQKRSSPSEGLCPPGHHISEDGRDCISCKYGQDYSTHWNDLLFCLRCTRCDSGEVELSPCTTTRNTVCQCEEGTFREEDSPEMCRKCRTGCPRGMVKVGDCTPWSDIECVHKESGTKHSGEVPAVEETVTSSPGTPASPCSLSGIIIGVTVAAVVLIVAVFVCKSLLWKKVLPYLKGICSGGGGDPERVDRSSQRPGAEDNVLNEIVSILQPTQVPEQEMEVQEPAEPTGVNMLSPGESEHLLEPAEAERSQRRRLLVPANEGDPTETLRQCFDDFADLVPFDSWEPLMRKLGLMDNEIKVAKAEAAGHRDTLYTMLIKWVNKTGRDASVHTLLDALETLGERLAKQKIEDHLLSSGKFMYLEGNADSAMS
Sequence of UniProt P51153 (P51153 whole entry): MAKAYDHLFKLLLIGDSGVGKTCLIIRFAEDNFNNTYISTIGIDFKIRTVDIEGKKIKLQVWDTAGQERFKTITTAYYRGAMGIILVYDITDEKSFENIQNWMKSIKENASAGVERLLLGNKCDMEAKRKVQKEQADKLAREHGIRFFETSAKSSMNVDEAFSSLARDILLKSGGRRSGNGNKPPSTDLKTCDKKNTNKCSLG

| Target | lysine labeling ratio R10:1 |
| --- | --- |
| SPTAN1 (lysine site: K1784) (UniProt Q13813) | 1.22 (active) |
| SQSTM1 (lysine site: K13) (UniProt Q13501) | 7.96 (inactive) |
| UniProt P20591 (lysine site: K505) | 2.52 (inactive) |
| CCT8 (lysine site: K400) (UniProt P50990) | 4.01 (inactive) |
| ECE1 (lysine site: K197) (UniProt P42892) | 2.89 (inactive) |
| UniProt Q9HAB3 (lysine site: K437) | 2.11 (inactive) |
| AXL (lysine site: K211) (UniProt P30530) | 2.55 (inactive) |
| PRDX6 (lysine site: K56) (UniProt P30041) | 3.23 (inactive) |
| XRCC6 (lysine site: K189) (UniProt P12956) | 4 (inactive) |
| FGB (lysine site: K426) (UniProt P02675) | 2.95 (inactive) |
| UniProt Q8WXI7 (lysine site: K14239) | 4.55 (inactive) |
| LAMB1 (lysine site: K215) (UniProt P07942) | 2.29 (inactive) |
| UniProt Q8WXI7 (lysine site: K13246) | 5.01 (inactive) |
| CAPZA1 (lysine site: K19) (UniProt P52907) | 2.43 (inactive) |
| RAB13 (lysine site: K172) (UniProt P51153) | 4.07 (inactive) |
| GHITM (lysine site: K76) (UniProt Q9H3K2) | 4.44 (inactive) |
| TNFRSF10B (lysine site: K72) (UniProt O14763) | 3.31 (inactive) |
| FLOT1 (lysine site: K220) (UniProt O75955) | 2.84 (inactive) |
| IGF1R (lysine site: K469) (UniProt P08069) | 3.98 (inactive) |
| LPL (lysine site: K129) (UniProt P06858) | 1.65 (active) |

| Target | lysine labeling ratio R10:1 |
| --- | --- |
| EGFR (lysine site: K325) (UniProt P00533) | 5.84 (inactive) |
| G6PD (lysine site: K360) (UniProt P11413) | 2.07 (inactive) |
| UniProt P17612 (lysine site: K48) | 1.56 (active) |
| RPL5 (lysine site: K188) (UniProt P46777) | 4.22 (inactive) |
| CALD1 (lysine site: K674) (UniProt Q05682) | 2.25 (inactive) |
| SPTAN1 (lysine site: K1759) (UniProt Q13813) | 4.65 (inactive) |
| UniProt O95980 (lysine site: K230) | 1.91 (active) |
| ALDOA (lysine site: K42) (UniProt P04075) | 3 (inactive) |
| CD55 (lysine site: K160) (UniProt P08174) | 1.09 (active) |
| UniProt P23352 (lysine site: K411) | 2.12 (inactive) |
| SPTAN1 (lysine site: K296) (UniProt Q13813) | 2.12 (inactive) |
| HSPE1 (lysine site: K8) (UniProt P61604) | 4.22 (inactive) |
| FLNA (lysine site: K523) (UniProt P21333) | 3.84 (inactive) |
| ATP6V0D1 (lysine site: K288) (UniProt P61421) | 1.76 (active) |
| DNAJA1 (lysine site: K136) (UniProt P31689) | 1.69 (active) |
| PAICS (lysine site: K261) (UniProt P22234) | 0.93 (active) |
| SLC39A6 (lysine site: K164) (UniProt Q13433) | 7.08 (inactive) |
| CD46 (lysine site: K227) (UniProt P15529) | 6.48 (inactive) |
| HNRNPM (lysine site: K69) (UniProt P52272) | 3.38 (inactive) |
| LAMC1 (lysine site: K1093) (UniProt P11047) | 2.13 (inactive) |

Reference: the supplement of paper PMC11001985
